Z-score data for 64 compounds are collected here from PubChem BioAssay AID504770 (ICCB-Longwood Screening Facility, Harvard Medical School, 2011).

Structures are written as SMILES. Several values for one entry are separate records, joined by “and”; a condition that tells them apart may be missing. Identical values can stand only once. About 350 (0.27%) of roughly 130,000 compounds were called active. Cut-off read from the data, not from the text of the source: active = z-score below about -2 (passing the limit was not always enough); inactive = the rest. For the sample, actives were picked, then their nearest neighbours and some compounds at random. A structure can be active in one record and inactive in another.

The nature of the test: PubChem AID 504770. The following applies: E. coli YBA685 rctB-dependent plasmid, OD600 growth, 3 h; stronger effect = lower value.
Take `NC(=O)CSc1ccccc1NC(=O)c1cc(-c2cccs2)nn1-c1ccccc1`: the z-score is 3.15 (inactive).

Regarding `Cc1cccc(C(=O)Nc2nnc(/N=C/c3ccc(Br)s3)s2)c1`, the z-score is -0.85 (inactive).

As for `Cc1cc(/C=C2\C(=O)NC(=S)N(c3ccccc3F)C2=O)c(C)n1-c1ccc(Cl)c(C(=O)O)c1`, the z-score is -0.8 (inactive).

`c1ccn2c(c1)nc1nc3nonc3nc12`: the z-score is -5.05 (active).

`Cc1nc(S(=O)(=O)NCc2ccc(-c3cccs3)cc2)cn1C`: the z-score was -0.2 (inactive).

Take `CCC(=O)N1CCc2cc(Br)cc(S(=O)(=O)NCCN3CCN(c4ccccc4F)CC3)c21`: the z-score was -0.85 (inactive).

For `C=CCNc1nc(OC)nc(OC)n1`, the z-score was 0.15 (inactive).

For `O=C1NN(c2ccc(Cl)c(Cl)c2)C(=O)/C1=C\C=C\c1ccccc1`, the z-score was 0.25 (inactive).

Consider `COc1cccc(/C=N/NC(=O)Cc2ccccc2)c1`, for which the z-score is -0.6 (inactive).

Turning to `Cc1ccccc1NC(=O)NC(=O)CC#N`, the z-score was 0.45 (inactive).

Consider `Cc1ccc(NC(=O)c2ccc3nc(N4CCOCC4)sc3c2)cc1`, for which the z-score was -1.3 (inactive).

Turning to `C=CCNc1nc(SC)nc2ccccc12`, the z-score was 1.45 (inactive).

Regarding `Cc1c(C(=O)NC2CCCCC2)sc2nc(-c3ccc(F)cc3)cn12`, the z-score is 0.15 (inactive).

Turning to `CCOC(=O)C(Cc1ccccc1)C(=O)Nc1cccc(C)n1` (centres undefined), the z-score is -0.4 (inactive).

For `CCOc1ccc(N=C2CSC(=O)N2)cc1`, the z-score is -0.95 (inactive).

For `N#CC1(C#N)C(c2ccc(Cl)c(Cl)c2)C1(C#N)C#N`, the z-score is -6.85 (active).

Regarding `O=C(CSc1ccccn1)Nc1cc(C(F)(F)F)cc(C(F)(F)F)c1`, the z-score is -0.4 (inactive).

For the compound `CN1CCC(OC(=O)c2ccc3c(c2)OCCO3)CC1`, the z-score was -0.5 (inactive).

As to `CCCN1CCC(NC(=S)Nc2ccc3c(c2)OCO3)CC1`, the z-score was 1.7 (inactive).

For `O=C(CCS(=O)(=O)c1cc(Br)cc2c1N(C(=O)C1CC1)CC2)NCc1ccc(F)cc1`, the z-score is -0.8 (inactive).

In the case of `CC(=O)NCc1ccc(C(=O)COC(=O)c2cc(-c3ccccc3)nn2-c2ccccc2)o1`, the z-score is 0.5 (inactive).

For the compound `COC(=O)C(C)N(C#N)c1nc(N(C)C)nc(N(C)C)n1` (centres undefined), the z-score is -0.3 (inactive).

For the compound `Cc1cc(C)c(C)c(OCC(=O)N(Cc2nc(-c3ccccc3)no2)C2CCCCC2)c1`, the z-score is -0.5 (inactive).

`CC(Sc1nc(N)nc(N)n1)C(=O)NC1(C#N)CCCCC1` (centres undefined): the z-score is -0.4 (inactive).

As to `CCc1ccc(CCC(=O)O)cc1`, the z-score was 0.8 (inactive).

`CCCc1cc(=O)oc2c1c(C)nn2C`: the z-score was 0.15 (inactive).

Take `O=C(Cn1c(=O)oc2cc(S(=O)(=O)NCc3ccccc3)ccc21)NC1CCCC1`: the z-score was 2.3 (inactive).

`CCC1(C)NC(=O)N(NC(=O)c2ccc(S(=O)(=O)N3CCCC3)cc2)C1=O` (centres undefined): the z-score was 0.95 (inactive).

For the compound `COC(=O)c1cc2occc2n1Cc1ccc(C)cc1`, the z-score was 0.3 (inactive).

For `COc1ccc(CN2CN(C(C)C)CSC2=S)cc1`, the z-score is -1.55 (inactive).

As for `CC1(C)COC(Nc2ccc(Cl)c(Cl)c2)=N1`, the z-score was -0.6 (inactive).

`CS(=O)(=O)N1CCN=C1SCc1cccnc1`: the z-score is -0.85 (inactive).

Turning to `CC(=O)Oc1cccc2c1OC(C)(C)C2`, the z-score was 1.6 (inactive).

Take `Cc1cc(C(=O)COC(=O)C2CC2C)c(C)n1-c1cccc(S(=O)(=O)N2CCOCC2)c1` (centres undefined): the z-score was -0.5 (inactive).

As for `Cc1ccccc1C(=O)CC#N`, the z-score was -3.2 (active).

Turning to `C[N+]1(CC(O)COc2ccccc2F)CCOCC1` (centres undefined), the z-score is 0.45 (inactive).

With `CC(C)(C)c1ccc(CNCc2ccco2)cc1`, the z-score is 0.35 (inactive).

For the compound `Cc1ccc2c(c1)c1c(n2CC(O)CN2CCCCC2)C(=O)CCC1` (centres undefined), the z-score is -0.35 (inactive).

Regarding `O=S1(=O)CCN(Cc2cc(F)cc3c2OCOC3)CC1`, the z-score is 0.35 (inactive).

On to `CC(CC(=O)OCc1ncc(-c2ccccc2)o1)c1ccccc1` (centres undefined), for which the z-score was 0.65 (inactive).

On to `Cc1cccc(NC2=NC3CS(=O)(=O)CC3S2)c1` (centres undefined), for which the z-score was -0.4 (inactive).

As for `Oc1c(Cl)cc(Cl)c(Cl)c1Cc1c(O)c(Cl)cc(Cl)c1Cl`, the z-score was -3.25 (active).

For `CO/N=C(/C(=O)N[C@@H]1C(=O)N2C(C(=O)O)=C(CSc3nc(=O)c(O)nn3C)CS[C@H]12)c1csc(N)n1`, the z-score is -4.8 (active) and -2 (inactive).

In the case of `COC(=O)c1sc(=S)n(-c2ccc(C)cc2)c1N`, the z-score is 0.95 (inactive).

As for `Cc1ccccc1NC(=O)CSC(=O)c1ccccc1`, the z-score was 0.6 (inactive).

As for `COCCn1c(C)cc(C(=O)COC(=O)Cn2c(C)csc2=O)c1C`, the z-score was -0.2 (inactive).

Consider `CC1CCCCC1NC(=O)COC(=O)c1nc(Cl)ccc1Cl` (centres undefined), for which the z-score is -0.55 (inactive).

For the compound `C(=C\c1ccccc1)/CNCCCN1CCOCC1`, the z-score was -0.45 (inactive).

As to `CCc1ccc(C(=O)CCC(=O)O)s1`, the z-score was -3.1 (active).

On to `Cc1nc(/N=C(/N)NC(=O)c2ccccc2)nc2ccccc12`, for which the z-score is 0.6 (inactive).

`Cc1ccc(-c2nnc(NCc3ccco3)c3ccccc23)cc1C`: the z-score was -0.6 (inactive).

Consider `CCc1nc2ccccc2n1CCO`, for which the z-score is 0.6 (inactive).

As to `Cc1cc(C(=O)Oc2ccc(C(=O)c3ccc(F)cc3)cc2)on1`, the z-score is -0.2 (inactive).

In the case of `CCOC(=O)c1ccc(-c2cc(=O)c3ccccc3o2)cc1`, the z-score is -0.3 (inactive).

Take `O=C1CC2(CCN(C(=O)Cc3ccccc3)CC2)Oc2ccccc21`: the z-score was 2.85 (inactive).

`O=C(OCC(=O)N1CCCC1)c1ccccc1OCc1ccccc1Cl`: the z-score is 0.2 (inactive).

For the compound `COc1ccc(C(=O)Nc2ccc(-n3nncc3-c3ccccc3)cc2)cc1`, the z-score was -0.9 (inactive).

Take `CC(C)c1c(O)c2ccccc2[nH]c1=O`: the z-score was -0.4 (inactive).

Take `O=C(CC(NCc1ccco1)C(=O)O)Nc1cccc(C(F)(F)F)c1` (centres undefined): the z-score is 1.45 (inactive).

`CNS(=O)(=O)c1ccc2[nH]c(=O)cc(C)c2c1`: the z-score was 0.45 (inactive).

On to `O/N=C/c1cccc(Cl)c1`, for which the z-score was -0.05 (inactive).

Regarding `COC(=O)CC1=C(C(=O)OC)C2(C(=O)N1)C(C#N)=C(N)Oc1ccccc12` (centres undefined), the z-score was 0.45 (inactive).

In the case of `O=C1Nc2ccccc2C1=Nc1cccc(C(F)(F)F)c1`, the z-score was -1.05 (inactive).

As for `Cc1csc(=O)n1CC(=O)OCC(=O)c1ccc(Cl)s1`, the z-score is 1.15 (inactive).
